Laboratory results taken from PubChem BioAssay AID485364 (National Center for Advancing Translational Sciences (NCATS), 2010).
In all, about 360,000 compounds went through this assay and about 11,000 (3.1%) were called active. Entries that show only a call come without a potency. Not shown: some 4% with an inconclusive outcome. Calls come from the whole dose curve; as a rule, active = well fitted inhibition curve with a large enough effect; inconclusive = small, poorly fitted or top-dose-only effect; inactive = no such curve, though single readings can be large or run the other way. Many of the other results were omitted from the sample, so actives are more common in it than they were.

target: Schistosoma mansoni thioredoxin glutathione reductase (TGR) (UniProt Q962Y6); experiment: qHTS Assay for the Inhibitors of Schistosoma Mansoni Peroxiredoxins; conditions: purified TGR, DTNB reduction, TNB absorbance 405 nm; series mostly up to 114 µM; note: nearly all actives have a fitted effect of over 60% in size
Outline: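 First, TGR (20 nM dispensed) and NADPH were mixed with compound. Second, a 15 min room-temperature incubation followed. Third, further NADPH and then DTNB were added to start the reaction. Finally, TNB absorbance was monitored kinetically.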
Potency is the fitted concentration of half-maximal effect.

| SMILES | Potency | activity change, negative = inhibition |
| --- | --- | --- |
| O=C(CSCc1cccs1)N1CCCC1 | inactive | – |
| O=C(c1ccco1)N1CCN(C(=S)Nc2cc(F)cc(F)c2)CC1 | inactive | – |
| CC(/C=C/C1(O)C(C)CC(=O)CC1(C)C)OC1OC(CO)C(O)C(O)C1O (configuration not stated) | 25.1 µM (active) | – |
| COC(=O)c1scc(-c2ccccc2)c1S(=O)(=O)Nc1ccccc1 | inactive | – |
| O=[N+]([O-])c1cc(-c2nc(-c3ccccc3)no2)ccc1NCc1ccco1 | inactive | – |
| Cc1cccc(NC(=O)C2CCCN2S(=O)(=O)c2cccc3nsnc23)c1C (configuration not stated) | inactive | – |
| Cc1ccc(CSCC(=O)N(C)CC(=O)Nc2ccc(C)cc2)cc1 | inactive | – |
| COC(=O)C1=C(O)/C(=C/c2ccc(OCC(=O)Nc3ccccc3)cc2)N=C1C | inactive | – |
| COc1ccccc1NC(=O)CN1C(=O)c2ccccc2Sc2ccc(C(=O)N3CCCC3)cc21 | inactive | – |
| CCn1c(C)c(C)c2cc(C(=O)NCCc3cc(OC)ccc3OC)ccc21 | inactive | – |
| Cc1ccc(-n2nc(C)c(/C=N/NC(=O)c3cccs3)c2Cl)cc1 | inactive | – |
| O=C(CC(c1cccs1)N1Cc2ccccc2C1=O)Nc1ccc(F)c(F)c1 (configuration not stated) | inactive | – |
| CCOC(=O)c1c(C)oc2ccc(N(C(=O)c3ccncc3)S(=O)(=O)c3ccc(CC)cc3)cc12 | inactive | – |
| COc1ccc(CCN2C(=O)C(C)=C(C)C2=O)cc1OC | inactive | – |
| CC1=C(C(N)=O)C(c2ccc3c(c2)OCO3)n2nc(-c3cccc(C)c3)nc2N1 (configuration not stated) | 0.251 µM (active) | – |
| O=C(CCN1CCCCC1)NCC(=O)Nc1ccc(Br)cc1C(=O)c1ccccc1 | inactive | – |
| CCN1CCC(N(Cc2ccc(F)cc2)C(=O)Nc2cc(C)ccc2C)CC1 | inactive | – |
| CCOC(=O)c1cc2n(c1N)-c1ccccc1C2=O | 31.6 µM (active) | – |
| O=[N+]([O-])c1ccccc1NCc1ccc(Cl)cc1 | inactive | – |
| O=C(/C=C/NCc1ccc(F)cc1)c1ccccc1 | inactive | – |
| O=C(NCc1ccco1)c1cccn2c(=O)c3c4c(sc3nc12)CCCC4 | 12.6 µM (active) | – |
| COC(=O)C1=C(C)N(C)C(C)=C(C(=O)OC)C1c1cccc(Br)c1 | inactive | – |
| CCC(C)n1c(-c2cc(OC)c(OC)c(OC)c2)nc2nc3ccccc3nc21 (configuration not stated) | inactive | – |
| Cc1cccc(CCNC(=O)c2ccc3c(c2)nc2n3CCC(C)C2)c1 (configuration not stated) | inactive | – |
| O=C(CSc1nc(Nc2ccc(F)c(F)c2)c2ccccc2n1)c1ccc(Cl)cc1 | inactive | – |

| SMILES | Potency | activity change, negative = inhibition |
| --- | --- | --- |
| N#Cc1ccccc1Cn1cnc2nc3c(cc2c1=O)CCCC3 | inactive | – |
| O=C(O)C1=C[C@H](c2cccs2)C[C@H](OCCCCO)O1 | 39.8 µM (active) | – |
| CN(C)N=Nc1ccc2nc[nH]c2c1 | 39.8 µM (active) | – |
| Cc1ccc(-c2nc3ccccn3c2Nc2c(C)cccc2C)o1 | inactive | – |
| CN(C(=O)COC(=O)c1cc(-c2ccco2)nc2ccccc12)C1CCS(=O)(=O)C1 (configuration not stated) | 3.55 µM (active) | – |
| COc1ccc(CC(=O)NCCc2sc3nc(-c4ccc(OC)cc4)nn3c2C)cc1 | inactive | – |
| CCC(=O)N1CCc2cc(S(=O)(=O)NC(C(=O)Nc3ccc(C(C)=O)cc3)C(C)C)ccc21 (configuration not stated) | inactive | – |
| CCCCc1ccc(NC(=S)NCCCN2CCOCC2)cc1 | 50.1 µM (active) | – |
| Cn1nc(-c2ccccc2)c(-c2ccccc2)c(C(=O)Nc2ccc(S(N)(=O)=O)cc2)c1=O | inactive | – |
| C#CCNC(=O)C1=C[C@@H](c2ccccc2)[C@H](CCCO)[C@@H](OCC)O1 | 35.5 µM (active) | – |
| CSc1nc(-c2ccc(F)cc2)nc2c1Cc1c(CO)cnc(C)c1O2 | inactive | – |
| CCc1ccc(NC(=O)c2cc(S(=O)(=O)N3CCCC(C)C3)cn2C)cc1 (configuration not stated) | inactive | – |
| Cc1ccc(OCCSc2nc3ccc(NC(=O)COc4ccc(C)cc4)cc3s2)cc1 | inactive | – |
| C[C@@H](NC(=O)OC(C)(C)C)c1nnc(S(=O)(=O)Cc2ccccc2)o1 | 0.794 µM (active) | – |
| CCN(CC)C(CNC(=O)CSc1nnnn1-c1cccc(F)c1)c1ccco1 (configuration not stated) | inactive | – |
| Cc1ccccc1CN1CCC(CNC(=O)c2c(C)oc3ncnc(N4CCCCC4)c23)CC1 | inactive | – |
| CN(C)c1ccc(NC(=O)CSc2nc(-c3ccco3)cc(C(F)(F)F)n2)cc1 | inactive | – |
| O=C1C=C(c2ccc(Cl)cc2)C(=O)N1Nc1ccccc1 | inactive | – |
| Cc1cc(C)n2nc(SCC(=O)NC(=O)NCc3ccco3)nc2n1 | inactive | – |
| CC1=C(C)C(=O)OC(C(C)C2CCC3C4CC=C5CC(OC6OC(COC7OC(CO)C(O)C(O)C7O)C(O)C(O)C6O)CC(O)C5(C)C4CCC23C)C1 (configuration not stated) | inactive | – |
| COc1ccc(NC(=O)CSc2nc3ncccc3[nH]2)c(OC)c1 | inactive | – |
| Cc1cccc(-n2ccnc2SCC(=O)Nc2cc(C(F)(F)F)ccc2Cl)c1 | inactive | – |
| CCCCCCC(=O)N(O)C1CC(=O)N(c2ccccc2)C1=O (configuration not stated) | 0.282 µM (active) | – |
| CCc1ccccc1NC(=O)CSc1nnc([C@@H](NC(=O)OC(C)(C)C)C(C)CC)o1 (some centres not stated) | inactive | – |
| O=C(Nc1cc(-c2nc3ccccc3o2)ccc1Cl)c1cc([N+](=O)[O-])ccc1N1CCOCC1 | inactive | – |

| SMILES | Potency | activity change, negative = inhibition |
| --- | --- | --- |
| COc1ccc(N2CCN(c3nc(-c4ccccc4F)nc4ccccc34)CC2)cc1 | inactive | – |
| Cc1ccc(C2c3[nH]c4ccccc4c3CCN2C(=O)c2cccc(C)c2)cc1 (configuration not stated) | inactive | – |
| O=c1oc(-c2ccco2)nc2sc3c(c12)CCCCC3 | – | 0.263% [at 57.1 µM] (inactive) |
| CCCCOC(=O)CSc1ncnc2sc3c(c12)CCC(C)C3 (configuration not stated) | inactive | – |
| COc1ccc(OCCCC(=O)Oc2ccc(OC)cc2)cc1 | inactive | – |
| O=C(Nc1ccc(Cl)cc1)c1cccc(OC(=S)N2CCOCC2)c1 | inactive | – |
| COc1ccc(C)cc1NC(=S)N1CCOCC1 | 17.8 µM (active) | – |
| CCOc1ccc(CNCCSc2nnnn2C)cc1 | inactive | – |
| O=C(NNC(=O)c1ccc(-n2cncn2)c([N+](=O)[O-])c1)c1ccccc1 | inactive | – |
| COc1ccc(NC(=O)c2ccc3oc(=O)c(S(=O)(=O)c4ccc(F)cc4)cc3c2)c(OC)c1 | inactive | – |
| CCOc1ccc(CCNC(=O)c2csc3c2CCCCC3)cc1 | inactive | – |
| Cc1ccsc1CN(C(=O)c1oc2ccc(Br)cc2c1C)C1CCS(=O)(=O)C1 (configuration not stated) | inactive | – |
| Cc1ccc(Cl)cc1-c1ccc(/C=N/n2cnnc2)o1 | inactive | – |
| CNc1ccc(NC(C)=O)cc1[N+](=O)[O-] | inactive | – |
| Cc1ccc(NC(=O)c2cc(S(=O)(=O)NCCC3=CCCCC3)ccc2F)cc1C | inactive | – |
| CC1CC(C)CN(C(=O)CSc2ccsc2[N+](=O)[O-])C1 (configuration not stated) | inactive | – |
| CCOC(=O)c1ccc2c(c1)N(Cc1cccc(OC)c1)C(=O)c1ccccc1S2(=O)=O | inactive | – |
| CC(=O)c1ccc(N2CCN(C3C(=O)c4ccccc4N3C(C)=O)CC2)cc1 (configuration not stated) | inactive | – |
| Cc1cc(C)cc(C(=O)NC2C(=O)N3C(C(=O)O)=C(CSc4nnc(C)s4)CSC23)c1 (configuration not stated) | 5.01 µM (active) | – |
| COc1cccc(N2CC(NC(=O)/C=C\c3ccccc3)CC2=O)c1 (configuration not stated) | inactive | – |
| CC(C)C1C2=C(CC(C)(C)CC2=O)ON1c1ccccc1 (configuration not stated) | 28.2 µM (active) | – |
| Cc1ccc(CSCC(N)C(=O)O)cc1 (configuration not stated) | 28.2 µM (active) | – |
| COc1cccc(Cn2c(CNS(=O)(=O)c3ccc(Cl)s3)nc3cccnc32)c1 | inactive | – |
| COc1cc(/C=N/Nc2ccc(C)cc2)cc(Br)c1O | 10 µM (active) | – |
| O=C(CSc1nc2ccccc2c(=O)n1CCCO)NC1CC1 | inactive | – |

| SMILES | Potency | activity change, negative = inhibition |
| --- | --- | --- |
| COc1ccc(S(=O)(=O)c2c(Nc3cccc(Cl)c3)sc(C(=O)c3ccccc3)c2N)cc1 | inactive | – |
| Cc1cccc(NC(=O)C(C)SCc2ccccc2)c1 (configuration not stated) | inactive | – |
| Cc1ccc(NC(=O)CSc2nnc3[nH]c(=O)cc(C)n23)cc1Cl | inactive | – |
| O=C(CSc1nccn1Cc1ccc(Cl)cc1)NCc1ccccc1 | inactive | – |
| CCOC(=O)c1cc2c(=O)n3ccccc3nc2n(Cc2ccco2)c1=NC(=O)c1ccc(F)cc1 | inactive | – |
| Cc1ccc(N(Cc2cc3ccccc3[nH]c2=O)C(=O)c2cccs2)cc1 | inactive | – |
| Cc1ccccc1-n1nc(C)c2c1N=C1C(Cl)=CC(Cl)=CN1C2c1ccc(C(=O)O)cc1 (configuration not stated) | 35.5 µM (active) | – |
| Cc1onc(-c2c(Cl)cccc2Cl)c1C(=O)c1c[nH]c(C(=O)NC2CC2)c1 | inactive | – |
| CCOc1ccc(-c2nonc2NC(=O)c2oc3ccc(CC)cc3c2C)cc1 | inactive | – |
| COc1ccc(-c2nc(CN3CCN(c4ncccn4)CC3)c(C)o2)cc1C | inactive | – |
| Cc1c(Cl)cccc1NC(=O)C1CCCN(c2ncnc3onc(C)c23)C1 (configuration not stated) | inactive | – |
| CCc1c(C)sc(NC(=O)C2c3ccccc3Oc3ccccc32)c1C(=O)OC(C)C | inactive | – |
| O=C(/C=C/c1ccc(Cl)cc1Cl)c1cccnc1 | 8.91 µM (active) | – |
| CCn1c(SCC(=O)NCc2ccco2)nnc1-c1ccc(N)cc1 | inactive | – |
| CC(C)c1ccc(NC(=O)c2cc(S(=O)(=O)N3CCc4ccccc4C3)ccc2F)cc1 | inactive | – |
| CCC(c1nnnn1Cc1ccco1)N(Cc1cc2cc(OC)ccc2[nH]c1=O)C1CCCCC1 (configuration not stated) | 12.6 µM (active) | – |
| CCOc1ccc(CN(CCCl)CCCl)cc1C(=O)OC | 14.1 µM (active) | – |
| C/C(=N\NC(=O)c1ccc2ccccc2c1)c1cccnc1 | inactive | – |
| CCOc1ccc(N(CC)C(=O)c2noc3c2COc2ccc(C)cc2-3)cc1 | inactive | – |
| Cc1ccc(C2CC(c3cccc(C)c3)n3nc(N)nc3N2)cc1 (configuration not stated) | inactive | – |
| COc1ccc(N2CCN(Cc3nc4c(c(=O)[nH]c(=O)n4C)n3Cc3ccc(Cl)cc3)CC2)cc1 | inactive | – |
| C=CCn1c(SCc2c(C)noc2C)nc2sc3c(c2c1=O)CCC(C)C3 (configuration not stated) | inactive | – |
